Data from PubChem BioAssay AID662 (National Center for Advancing Translational Sciences (NCATS), 2007).
Out of some 71,000 compounds screened, about 1,800 (2.5%) were called active. Roughly 26% stayed inconclusive and do not appear here. This excerpt belongs to a sample that is enriched for actives. A number with no mark means an inactive call. Calls come from the whole dose curve; as a rule, active = well fitted activation curve with a large enough effect in the signal ratio, with a control signal flat (not every such curve was filed as active); inconclusive = small, poorly fitted or top-dose-only effect, or effect the other way, or a change in a side signal; inactive = flat fitted curve, though single readings scatter; the % refers to the signal ratio.

experiment: Cell signaling CRE-BLA (Fsk stim); conditions: CHO CRE-bla reporter (cAMP response element driving beta-lactamase), forskolin EC10, beta-lactamase ratio; series mostly up to 38.2 µM; activity change, negative = inhibition: at the top concentration; for activity change, negative = inhibition: % of control where 0% means no effect
Outline: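 AC50 values, positive or negative, reflect shifts in EC10 NKH 477-induced CRE-bla reporter activity in CHO cells. Incubation lasted 3 h at 37 °C before CCF4 substrate (2 h, room temperature) and ratiometric 460/530 nm reading.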
Potency is the fitted concentration of half-maximal effect.

Row | SMILES | activity change, negative = inhibition | Potency
1 | CCCC(NS(=O)(=O)c1ccc(OC)cc1)C(=O)O (configuration not stated) | 1.91% | 
2 | COc1ccc(CCN=C2SCC(=O)N2C)cc1OC | 9.19% | 
3 | COC(=O)c1ccc(CSc2ccccc2C)o1 | -26.7% | 
4 | CCCOC(=O)Nc1ccccc1C(N)=O | 3.03% | 
5 | COC(=O)[C@H]1C[C@@H]1[C@H](NC(=O)Oc1ccc(F)cc1)c1ccccc1 | 1.37% | 
6 | CS(=O)(=O)N1CCN(C(=O)Cc2ccccc2)CC1 | 2.13% | 
7 | Cn1c(NC(=O)c2ccc3c(c2)OCO3)cc(=O)n(C)c1=O | -10.7% | 
8 | CCCC(NC(=O)c1ccccc1)c1nc2ccccc2n1Cc1ccc(C(=O)OC)o1 (configuration not stated) | 10.7% | 
9 | CCCn1c(-c2ccc(F)cc2)nc2c(NC3CCN(Cc4ccccc4)C3)nc(C)nc21 (configuration not stated) | 10.1% | 
10 | CCSC1(SCC)N=C(N)C2(C#N)C(c3ccccc3)NC(C)=CC12C#N (configuration not stated) | -14.9% | 
11 | COc1cc(OC)c(NC(=O)c2ccc(Br)o2)cc1Cl | 19.3% [at 7.6 µM] | 
12 | O=C(O)CC(C(=O)O)C(CC(=O)O)C(=O)O (configuration not stated) | -8.47% | 
13 | Nc1nnc(C2CCCC2)s1 | 3.27% | 
14 | CCOc1ccc2nc(N3CCCN(C(=O)Nc4ccccc4C)CC3)c(C#N)cc2c1 | 4.72% | 
15 | O=C(CN1CCN(C2CCCCC2)CC1)Nc1ccccc1N1CCCCC1 | -15.5% | 
16 | CCCn1c(=NC(C)=O)c(C(=O)OCC)cc2c(=O)n3ccccc3nc21 |  | 10 µM (active)
17 | O=C(Nc1ccccc1N1CCCCC1)c1cccc(F)c1 |  | 12.6 µM (active)
18 | CC1COC2C(O1)N(S(C)(=O)=O)CCN2S(C)(=O)=O (configuration not stated) | -1.89% | 
19 | CC(C)CC1(C(=O)NCc2ccccn2)C=CCN1C(=O)c1ccccc1 (configuration not stated) | 0.31% | 
20 | O=C(CC1(O)C(=O)N(CN2CCOCC2)c2ccccc21)c1ccccc1 (configuration not stated) | 1.72% | 
21 | CCN1C(=O)c2cccc3c(N)ccc1c23 |  | 10 µM (active)
22 | CC(=O)c1ccc(Oc2cc(C)nc(-n3nc(C)cc3C)n2)cc1 |  | 7.94 µM (active)
23 | O=C(Nc1ccccc1)N[C@H]1C[C@H](C(=O)O)Nc2cc(Cl)cc(Cl)c21 | -9.62% | 
24 | CCn1c(COc2ccc(OC)cc2)nnc1SCC(=O)Nc1cc(OC)ccc1OC | -2.91% | 

Row | SMILES | activity change, negative = inhibition | Potency
25 | CC(C)CCNc1nc(N2CCCC2)c2c(c1C#N)CCN(C)C2 | -7.41% | 
26 | CCOc1ccccc1Nc1nnc(SCC(=O)Nc2cc(C)on2)s1 | -11.6% | 
27 | COc1ccc(-n2nnc3c(=O)n(CC(=O)OCc4ccccc4)cnc32)cc1 | 6.57% | 
28 | CCc1nc(Nc2ccc3nccnc3c2)c2oc3ccccc3c2n1 |  | 0.794 µM (active)
29 | O=C(Cn1cnc2c(cnn2-c2ccc(F)cc2)c1=O)NCCc1ccccc1 | -4.15% | 
30 | O=C(Nc1ccccc1N1CCCCC1)c1ccc2nccnc2c1 |  | 10 µM (active)
31 | NC(=O)c1ccccc1NC(=O)c1ccccc1F | 5.08% | 
32 | COCCn1c(=O)c(-c2cccs2)nc2cncnc21 |  | 12.6 µM (active)
33 | CCC[C@@H]1C[C@@]1(CCC)[C@@H](NC(=O)c1ccccc1)c1ccc(C(=O)OC)cc1 | 5.13% | 
34 | CCCC(C(=O)N1CCOCC1)N1C(=O)C2C3C=CC(C3)C2C1=O (configuration not stated) | 0.508% | 
35 | c1ccc2cc(OCCN3CCCC3)ccc2c1 | -1.69% [at 7.6 µM] | 
36 | CCOC(=O)NCc1ccc2c(c1)OCO2 | -2.53% | 
37 | c1ccc(-c2oc3ncnc(N4CCOCC4)c3c2-c2ccccc2)cc1 | 6.93% | 
38 | O=C(CN1C(=O)C2C3C=CC(C3)C2C1=O)NCC1COc2ccccc2O1 (configuration not stated) | -0.372% | 
39 | COc1ccc(-c2nc3cnc(Oc4ccccc4)nc3n(Cc3cccs3)c2=O)cc1 |  | 3.98 µM (active)
40 | c1cnn(-c2cc(N3CCOCC3)ncn2)c1 | 17.7% | 
41 | COc1cccc(-n2c(SCC(=O)NC3CCCCC3)nc3n[nH]c(C)c3c2=N)c1 |  | 5.01 µM (active)
42 | COCCn1c(C)cc(C(=O)CSc2ncnc3sc4c(c23)CCC4)c1C | 8.37% | 
43 | COc1ccc(-n2nnc3c(=O)n(CC(=O)N4CCC(Cc5ccccc5)CC4)cnc32)cc1 | -7.64% | 
44 | CCOc1ccc2nc(SC(CC)C(=O)Nc3cc(C)on3)sc2c1 (configuration not stated) | 5.36% | 
45 | C#CCNc1nc(C(C)C)nc2c1nnn2Cc1ccccc1F |  | 10 µM (active)
46 | COCC(C)n1c(SCc2ccc(C(=O)OC)o2)nc2ccccc2c1=O (configuration not stated) |  | 10 µM (active)
47 | Fc1ccc(Br)cc1/C=N/n1cnnc1 | -0.497% | 
48 | Cc1cc(C)cc(N)c1 | -7.14% | 

Row | SMILES | activity change, negative = inhibition | Potency
49 | COc1ccc(O)c(C=Nc2cc(C)on2)c1 | -1.66% | 
50 | c1ccc(-n2ncc(-c3nn[nH]n3)n2)cc1 | -8.34% | 
51 | COc1cccc(C(=O)Nc2c3c(nn2-c2cccc(C)c2C)CS(=O)(=O)C3)c1OC |  | 7.94 µM (active)
52 | CCn1c(SCC(=O)Nc2nccs2)nnc1-c1ccncc1 | -3.82% | 
53 | COc1ccccc1-c1nnc(SCC(=O)Nc2cc(C)on2)o1 | -0.278% | 
54 | COC(=O)C1=C(C)NC(=O)NC1/C=C/c1ccccc1 (configuration not stated) | -5.12% | 
55 | O=C(C(Cc1ccccc1)n1cccc1)N1CCN(C2CCCCC2)CC1 (configuration not stated) | -11.6% | 
56 | N=c1c2c3c(sc2ncn1N)CCCCC3 | -0.591% | 
57 | C=C(C)C1CC=C(C)C(O)C1 (configuration not stated) | -2.45% | 
58 | Cc1cccn2c(=O)c3cc(C#N)c(=O)n(CCCN4CCOCC4)c3nc12 |  | 10 µM (active)
59 | COc1ccc(S(=O)(=O)N2CCC(C(=O)N3CCOCC3)CC2)cc1OC | 0.418% | 
60 | COc1c(C)cccc1C(=O)Nc1cc(Cl)ccc1N1CCOCC1 | 8.77% | 
61 | COc1cccc(-c2nn(C)c3sc(C(=O)N4CCN(c5ccccc5)CC4)cc23)c1 |  | 2.51 µM (active)
62 | CCCc1cc(=O)[nH]c(SCC(=O)OCc2ccccc2)n1 | -2.25% | 
63 | Cc1ccc(C(=O)OCC(=O)NCc2ccc3c(c2)OCO3)s1 | -8.63% | 
64 | CCOC(=O)c1sc(=S)n(-c2cccc(OC)c2)c1N | -1.32% | 
65 | CC1CCCC(N2CCN(C(=O)c3ccc(F)cc3)CC2)C1 (configuration not stated) | 0.17% | 
66 | CCn1cc(C(=O)NCC2COc3ccccc3O2)c2cc(OC)c(OC)cc2c1=O (configuration not stated) |  | 1.58 µM (active)
67 | Cc1ccc2c(NC(=O)C3CC3)cccc2n1 | -5.14% | 
68 | O=C(C1CCN(CC2CCCCC2)CC1)N1CCCC1 | -0.979% | 
69 | C#CCCCCCCCCCCCCCCCC(=O)O | -5.11% | 
70 | COc1ccc(-n2c(=O)c(-c3cn(C)c4ccccc34)nc3cnc(OC)nc32)cc1 |  | 0.2 µM (active)
71 | CCCCCCOC(=O)NCC(O)c1ccccc1 (configuration not stated) | 0.923% | 
72 | O=P(O)(CN1CCCCC1)CN1CCCCC1 | -2.2% | 
